SARS PLP yeast = inhibitors of SARS-CoV papain-like protease in yeast. S. cerevisiae expressing SARS-CoV PLpro, growth rescue. AID 485353. 330,000 tested, 0.19% active. Potency, µM (titrated, usually from 32.9 µM), inactives show top-dose activity, positive = growth rescue, most hits filed as activators; calls by dose curve; note: potency is the fitted concentration of half-maximal effect; 0% is about no effect; nearly all actives have a fitted effect of over 55% in size
Sm TGR inh = blocks Schistosoma mansoni thioredoxin glutathione reductase. purified TGR, DTNB reduction, TNB absorbance 405 nm. Potency, µM (highest dose often 114 µM), inactives show at the highest dose activity change, negative = inhibition, most hits filed as inhibitors. 360,000 tested, 3% active; note: potency is the fitted concentration of half-maximal effect; % is set by controls: 0 for no effect and ±100 for the full control effect; nearly all actives have a fitted effect of over 60% in size
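TGR 20 nM + NADPH 100 uM (dispensed conc.), cpd preinc 15 min RT; start with NADPH (500 uM addition) then DTNB (15 mM addition). Kinetic TNB absorbance, 405 nm filter. Four-parameter Hill fit across titration.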
Pf growth 48h = P. falciparum growth inhibition at 48 hours (one generation) | 310,000 tested, 5.9% active | P. falciparum luciferase growth in erythrocytes, 48 h | Potency, µM (titrated, usually from 28.7 µM), inactives show at the highest dose activity change, negative = inhibition, usual class: inhibitors; note: potency is the fitted concentration of half-maximal effect; % is set by controls: 0 for no effect and ±100 for the full control effect
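Firefly luciferase activity from engineered P. falciparum reports growth; inhibitors lower the luminescent signal. Cultures contained 2% hematocrit erythrocytes at 0.1% final parasitemia.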
Pf growth 96h = inhibits malaria parasite growth, 96 h; P. falciparum luciferase reporter growth, 96 h; Potency, µM (series often up to 28.7 µM), without a hit: at the top dose activity change, negative = inhibition, most hits filed as inhibitors; 320,000 tested, 6.9% active; note: potency is the fitted concentration of half-maximal effect; % is set by controls: 0 for no effect and ±100 for the full control effect
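Plates of compound plus infected erythrocytes (2% hematocrit, 0.05% parasitemia final) incubate 96 hours, 37 C, 5% CO2. Detection reagent added; reduced luminescence from the parasites' luciferase reporter flags inhibition.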
HCV inh = HCV inhibition; Huh7.5.1 HCVcc-Cre infection, luciferase reporter, 44 h; Potency, µM (doses to about 41.8 µM), for inactives: at the top dose activity change, negative = inhibition, usual class: inhibitors; 340,000 tested, 3.4% active; AID 651820; note: potency is the fitted concentration of half-maximal effect; % is set by controls: 0 for no effect and ±100 for the full control effect
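Compounds are dispensed onto cells plated 4 h earlier at 1,000 per well, with HCVcc-Cre virus (about 0.5 moi) added next. Following 44 h of culture, luminescent signal is measured for 15 sec after 15 min with substrate at room temperature.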
HCMV inh = inhibitors of human cytomegalovirus | HFF cells, HCMV-luciferase reporter, 72 h; hits give low values | activity change, negative = inhibition, % at 57.5 µM | 410,000 tested, 4.5% active | AID 1259415; in the data active = activity change below about -60%; inconclusive = no clear call, values can overlap the other calls; inactive = above about -39%; note: % is set by controls: 0 for no effect and ±100 for the full control effect
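Human foreskin fibroblasts infected with luciferase-reporter HCMV at MOI 1 PFU/cell, compounds at two doses. Luciferase measured 72 h post infection; normalized to buffer-only basal and Salinomycin (10uM) controls.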
The depositor's hits bear a star; u = inconclusive; x = no result given; [ ] = dose if it differs, or a comment. Shown are actives, neighbours in structure and some others; about 15% of the full set was active somewhere. Unless noted, calls come from the whole dose curve; as a rule, active = well fitted curve in the direction sought with a large enough effect; inconclusive = small, poorly fitted or top-dose-only effect, or another doubt; inactive = no such curve, though single readings can be large; an effect the other way counts as inactive or inconclusive.

SMILES | SARS PLP yeast | Sm TGR inh | Pf growth 48h | Pf growth 96h | HCV inh | HCMV inh
COc1ccc(S(=O)(=O)N2CCCC(N(C)CCc3ccccc3)C2)cc1OC (centres undefined) | -1.1% | -7.0% | u | 8.9% | 6.2% | -12.0
CC(CCc1ccccc1)NC(=O)C1CCN(S(=O)(=O)N2CCCCC2)CC1 (centres undefined) | 2.6% | 13.7% | u | 1.04µM* | u | -15.1
Cc1ccc(NC(=O)CSc2nnc(-c3ccc([N+](=O)[O-])cc3)o2)c(C)c1 | x | -2.3% | x | x | x | 7.5
COc1cc(C(=O)NNC(=O)c2ccccc2Br)ccc1OCC(=O)N1CCOCC1 | -0.2% | -2.2% | -3.0% | 18.1% | 12.8% | -5.8
CC1CCN(c2nc(-c3cccnc3)nc3scc(-c4ccccc4)c23)CC1 | 7.3% | 4.7% | -3.6% | u | 22.4µM* | 34.7
CCCCN(C(=O)C1=NN(c2ccccc2)C(=O)CC1)c1c(N)n(CC(C)C)c(=O)[nH]c1=O | -0.4% | 7.5% | 5.7% | -7.3% | 0.2% | 63.8
O=C(COC(=O)/C=C/c1ccco1)Nc1ncc(Cl)cc1Cl | 1.4% | 44.7µM* | 23.5% | 33.1% | 3.3% | 49.3
CCOc1ccccc1CN1CCNC(=O)C1CC(=O)NCCCn1cccn1 (centres undefined) | 0.8% | u | -10.1% | 11.7µM* | 5.5% | u
CCOC(=O)[C@]12CCC=C1N(Cc1cccc3ccccc13)C(=O)[C@H](CC(=O)NCC13CC4CC(CC(C4)C1)C3)C2 | x | x | x | x | x | -12.7
COc1ccc2c(c1)CCC1C2=NN(/C(C)=C/C(C)=O)C1c1cccc(F)c1 (centres undefined) | -2.5% | -21.6% | -12.7% | -16.8% | 11.2µM* | 12.0
Cc1ccc(C(=O)N2CC=C(c3ccccc3)CC2)s1 | 1.5% | 3.1% | 10.4µM* | 1.4% | -3.1% | u
Cc1ccc(/C=C/C(=O)OCC(=O)NCc2cccs2)o1 | -13.2% | x | x | x | -10.8% | -13.6
Cc1cc2oc(=O)cc(CN3CCC(C)CC3)c2cc1C | 0.3% | -25.3% | u | u | -28.2% | 16.4
O=C(COC(=O)c1cc([N+](=O)[O-])ccc1N1CCOCC1)Nc1cccc(F)c1 | 1.9% | -1.4% | 23.7% | -17.7% | 12.6µM* | -3.6
O=C(c1ccc(CN2CCOCC2)cc1)N1CCC(Cc2ccccc2)CC1 | -4.8% | -13.6% | -22.2% | 2.94µM* | u | -9.4
COc1ccc(C(CC(C)=O)c2c(O)c3ccccc3oc2=O)cc1OC (centres undefined) | x | x | x | x | x | -10.4
CCc1nnc(NC(=O)c2cc(-c3ccc(C)o3)nc3ccccc23)s1 | -1.0% | u | u | -12.9% | 16.9% | -1.5
Cc1nc(CN(C)Cc2nc(Cc3cccc(F)c3)no2)cs1 | 0.6% | 1.4% | 0.0% | 38.3% | 5.7% | -31.9
O=C(CN1CCN(c2ccc(O)cc2)CC1)Nc1ccc2c(c1)OCCCO2 | 1.0% | u | u | u | 6.31µM* | u
CCc1ccc(S(=O)(=O)c2nnn3c2nc(NCc2cccs2)c2sccc23)cc1 | x | 1.2% | x | x | x | -3.1
Cc1csc(CNC(=O)CC2C(=O)NCCN2Cc2ccc(F)cc2Cl)n1 (centres undefined) | 9.4% | 6.7% | 2.1% | -1.5% | 18.6% | 71.8
CCOC(=O)C1(Cc2ccc(OC)cc2)CCN(C(=O)CCN2CCCC2=O)CC1 | 0.8% | 4.8% | u | 21.9% | -2.7% | -75.8*
O=C(NCc1cccnc1)C(=O)NCC1OCCCN1S(=O)(=O)c1cc(F)ccc1F (centres undefined) | x | x | x | x | x | -24.1
O=C(c1ccc(N2CCN(C3CC(=O)N(Cc4cccs4)C3=O)CC2)cc1)c1cccnc1 (centres undefined) | -3.8% | -26.1% | u | u | 12.6µM* | -39.1
CCn1c(/C=C/c2ccccc2)nc2ccccc2c1=O | 1.1% | 8.8% | -24.7% | -0.4% | u | -60.6*
SMILES | SARS PLP yeast | Sm TGR inh | Pf growth 48h | Pf growth 96h | HCV inh | HCMV inh
CCCCn1nc(C(=O)NCC2COc3ccccc3O2)c2ccccc2c1=O (centres undefined) | 0.5% | -6.5% | 10.4µM* | u | u | -7.0
CC1(C)Cc2cccc(OCC(=O)Nc3ccccc3F)c2O1 | -9.9% | -3.3% | 3.0% | 0.0% | 0.3%[8.37 µM] | -30.8
Cc1cccc(N2C(=O)C(Cl)=C(N3CCOCC3)C2=O)c1 | 4.3% | 39.8µM* | u | u | 17.2% | 26.5
O=C(Nn1c(SCc2ccc(F)cc2)nc2ccsc2c1=O)c1ccccc1 | -36.7% | 3.4% | 38.8% | 13.1µM* | 6.7% | 34.6
CCOC(=O)/C=C/[C@H](C)NC(=O)C(F)(F)F | x | x | x | x | x | -15.3
COc1ccc(S(=O)(=O)N2CCCC2)cc1Br | u | 1.3% | -21.5% | 150.0% | 11.8% | 13.5
CC[C@H](C)[C@@H]1NC(=O)CNC(=O)c2csc(n2)[C@H](C(C)(C)O)OC(=O)C(C)(C)[C@H](CCCC(C)(Cl)Cl)OC(=O)c2csc1n2 | x | x | x | x | x | -78.8*
COc1ccc(C2C=C(c3ccccc3)Nc3nc(NC(=O)/C=C/c4ccccc4)nn32)cc1 (centres undefined) | x | 0.7% | x | x | x | -2.9
Cc1ccc2ccccc2[n+]1CCCS(=O)(=O)[O-] | 6.1% | 10.3% | 30.8% | 47.2% | 1.1% | 12.3
CC(=O)Nc1ccc(NC(=O)C(C)OC(=O)c2ccc3ccccc3n2)cc1 (centres undefined) | -6.2% | -7.5% | -13.7% | 0.0% | 6.6% | 3.5
Cc1ccc(Cl)cc1N1CCN(C(=O)CCS(=O)(=O)c2ccc3c(c2)NC(=O)CO3)CC1 | -4.8% | 2.4% | -14.5% | 20.3% | 11.2µM* | u
O=C(COc1ccc(-c2nnco2)cc1)Nc1ccc(C(F)(F)F)cc1 | 0.2% | 0.4% | u | -18.0% | u | -75.2*
N#Cc1ccccc1OCC(=O)Nc1nc(-c2ccccn2)cs1 | x | x | x | x | x | -11.3
COc1ccc(NC(=O)CSc2ncccn2)cc1S(=O)(=O)N1CCCCC1 | -6.8% | -4.9% | u | u | 0.5% | 1.7
COC(=O)c1ccc(/C=C/C(=O)OCC(=O)Nc2ncc(Cl)cc2Cl)cc1 | 1.8% | -5.5% | 11.7µM* | u | 12.4% | 21.7
Nc1c(C(=O)NCCN2CCOCC2)c2nc3ccccc3nc2n1CCc1ccccc1F | 0.2% | 3.7% | u | 13.1µM* | u | -8.0
COc1ccc(S(=O)(=O)N2CCN(Cc3cc(OC)c(OC)c(OC)c3)CC2)cc1 | x | 2.8% | u | -16.0% | 4.1% | -26.3
